High-throughput results as filed in PubChem BioAssay.
In the library only some 1% were active in any assay of this set; here they are far more common.
hiPSC survival = enhancers of single-cell hiPSC survival, primary screen, ATPlite luminescence | hit rate 0.044% among 360,000 | survival enhancement, % at 20 µM | AID 602274, 2012 | 100% = ROCK inhibitor wells, 0% = DMSO; in the data active = survival enhancement above about 18%;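 also: cells exposed to compounds for 16 hours before the ATP read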
V-ATPase pHluor = regulators of yeast V-ATPase proton pumping, primary screen, pHLuorin cytosolic pH fluorescence | S. cerevisiae | response, % at 10 µM | hit rate 0.37% among 350,000 | AID 504577, 2011; in the data active = response mostly above about 7.3%, no sharp cut-off; inactive = mostly below about 5.4%; also: actives read high
Yeast superoxide = reduction of superoxide in aged yeast, primary screen, HTS. S. cerevisiae aged cells, superoxide DHE fluorescence; hits give low values. hit rate 0.18% among 330,000. superoxide response (% of plate mean), % at 10 µM;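 active = superoxide response under a set limit, about three screen SD below normal, cut at about 65% in these data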;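 also: yeast aged for seven days with compound at 30 °C before DHE staining; 100% = average MFI of all compound-treated wells on the plate with controls excluded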
Fh CTSL1 inh = Fasciola hepatica cathepsin L1 inhibitors, primary screen, counter-screen for PFM18AAP inhibitor project, biochemical, QFRET, fluorogenic peptide substrate; recombinant F. hepatica cathepsin L1, Z-Leu-Arg-MCA fluorescence; inhibition, % at 5.96 µM; hit rate 0.49% among 300,000; AID 1906, 2009;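 active = inhibition above the mean of all tested compounds plus 3 SD, set per screening campaign, cut at about 17% in these data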;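 also: 0% = plate median of test compound wells and 100% = 1 µM Z-Phe-Ala-diazomethylketone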
Superoxide pick = superoxide lowering in aged yeast cells, confirmation, cherry picked compounds; superoxide response (% of plate), % at 10 µM; shares compounds with Yeast superoxide; hit rate 1% among 850; S. cerevisiae aging, superoxide DHE fluorescence; hits give low values; AID 434994, 2010;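 active = superoxide signal below 65% of the plate average of sample wells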;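 also: cells aged with compound for 7 days at 30 degrees C before staining; 100% equals mean DHE fluorescence of all compound wells on the plate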
DHE fluor count = DHE quenching or ROS scavenging interference in aged yeast, artefact control for yeast caloric restriction mimetic project, S. cerevisiae BY4741, flow cytometry | AID 435000, 2010 | 850 tested, under 10 active | DHE fluorescence; hits give low values | fluorescence response, % at 10 µM | shares compounds with Yeast superoxide;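 active = fluorescence response below 15%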;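 also: percent of the mean fluorescence averaged over all compound wells on the plate; lower means stronger quenching of DHE signal or ROS scavenging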
* marks the source's active call; other numbers are inactive results.

For CCc1noc(C)c1C(=O)N1CCN(S(=O)(=O)c2ccc(Cl)cc2)CC1 the results were hiPSC survival 0, V-ATPase pHluor 1 and Yeast superoxide 92.
For C#Cc1cccc(-n2nnc(C(=O)OC)c2-c2ccccc2)c1 the results were hiPSC survival 0, V-ATPase pHluor 3, Yeast superoxide 52*, Fh CTSL1 inh -1, Superoxide pick 96 and DHE fluor count 94.
`Cc1ccc(S(=O)(=O)NCc2ccccc2)cc1C(=O)NCC1CCCO1` (stereo not given) gave hiPSC survival 0, V-ATPase pHluor -2, Yeast superoxide 105 and Fh CTSL1 inh -1.
For COc1cccc(NC(=O)CCc2nnc3ccc(N4CCN(c5cccc(OC)c5)CC4)nn23)c1 the results were hiPSC survival 0, V-ATPase pHluor -1, Yeast superoxide 103 and Fh CTSL1 inh 1.
For Clc1ccccc1OCc1nnc(-c2ccccc2Br)o1 the results were hiPSC survival -2, V-ATPase pHluor 1, Yeast superoxide 101 and Fh CTSL1 inh 0.
CCCOC(=O)CSc1nnc(-c2ccc(Cl)cc2Cl)o1 was read as hiPSC survival -1, V-ATPase pHluor 0, Yeast superoxide 99, Fh CTSL1 inh 5, Superoxide pick 101 and DHE fluor count 88.
Screening CN1CCN(C2=Cc3ccccc3Sc3cc(F)c(F)cc32)CC1 returned hiPSC survival -2, V-ATPase pHluor 1, Yeast superoxide 73 and Fh CTSL1 inh 0.
C/C=C(\C)CN1CCC(n2nccc2NC(=O)CCOc2ccccc2)CC1 was read as hiPSC survival 0, V-ATPase pHluor 3, Yeast superoxide 120 and Fh CTSL1 inh -3.
`COc1ccccc1Nc1nnc(C)c(=O)[nH]1` gave hiPSC survival 3, V-ATPase pHluor 6, Yeast superoxide 94 and Fh CTSL1 inh -2.
`O=C(NCC(=O)N(c1ccccc1F)C(C(=O)NC1CCCC1)c1ccncc1)c1ccco1` (stereo not given) gave hiPSC survival 0, V-ATPase pHluor -3, Yeast superoxide 115 and Fh CTSL1 inh 3.
Screening CCN(c1ccc(OC)cc1)S(=O)(=O)c1cc(-c2cc(C)no2)ccc1OC returned hiPSC survival 0, V-ATPase pHluor 1, Yeast superoxide 63*, Fh CTSL1 inh -4, Superoxide pick 103 and DHE fluor count 91.
`CCN(CC)S(=O)(=O)c1cc(NC(=O)CN2CCN(c3ccccn3)CC2)ccc1C` gave hiPSC survival 0, V-ATPase pHluor -2, Yeast superoxide 100, Fh CTSL1 inh -8, Superoxide pick 97 and DHE fluor count 100.
`CCCC(=O)Nc1ccc(NC(=O)c2cccc(OC)c2)nc1` gave hiPSC survival -3, V-ATPase pHluor 3, Yeast superoxide 109 and Fh CTSL1 inh 3.
COc1ccccc1C(=O)COC(=O)CN1C(=O)c2ccccc2C1=O was read as hiPSC survival 0, V-ATPase pHluor 0, Yeast superoxide 98 and Fh CTSL1 inh -3.
For C/C(CC1CC(C)OC1=O)=N\NC(N)=S (stereo not given) the results were hiPSC survival 2, V-ATPase pHluor 1, Yeast superoxide 95 and Fh CTSL1 inh 6.
CCn1c(C)nnc1SCC(=O)Nc1ccc(C(C)=O)cc1 was read as hiPSC survival 0, V-ATPase pHluor 0, Yeast superoxide 59*, Fh CTSL1 inh 0, Superoxide pick 91 and DHE fluor count 98.
Screening CCCn1c(=O)c(C(=O)NCc2ccc(OC)c(OC)c2)c(O)c2ccccc21 returned hiPSC survival 6, V-ATPase pHluor -5, Yeast superoxide 63*, Fh CTSL1 inh -4, Superoxide pick 109 and DHE fluor count 108.
For O=C1CCc2cccc(O)c2N1 the results were hiPSC survival 0 and V-ATPase pHluor 0.
For Cc1cccc(NS(=O)(=O)c2cc(C(=O)N3CCN(C)CC3)ccc2C)c1 the results were hiPSC survival 0, V-ATPase pHluor -2, Yeast superoxide 64*, Fh CTSL1 inh -1, Superoxide pick 110 and DHE fluor count 104.
O=C(/C=C/c1cccs1)NC(=S)NNC(=O)Cc1cccs1 was read as hiPSC survival -1, V-ATPase pHluor -1, Yeast superoxide 39*, Fh CTSL1 inh 4, Superoxide pick 73 and DHE fluor count 97.
Cc1ccc(-n2c(SCC(=O)Nc3ccc(Cl)cc3)nc(O)cc2=O)cc1 was read as hiPSC survival 0, V-ATPase pHluor -1, Yeast superoxide 85 and Fh CTSL1 inh -3.
`Cc1ccc(-c2nnc(Nc3ccc(OCC(N)=O)cc3)c3ccccc23)cc1S(N)(=O)=O` gave hiPSC survival 0, V-ATPase pHluor 1, Yeast superoxide 104, Fh CTSL1 inh -2, Superoxide pick 104 and DHE fluor count 97.
For COc1cc(CN2CCCC(N3CCc4ccccc4C3)C2)c(Cl)cc1O (stereo not given) the results were hiPSC survival 0, V-ATPase pHluor 1, Yeast superoxide 98 and Fh CTSL1 inh -2.
For Cc1cc(Br)ccc1SCC(=O)OCC(=O)NCc1ccco1 the results were hiPSC survival 0, V-ATPase pHluor 0, Yeast superoxide 116 and Fh CTSL1 inh -9.
Screening Cc1ccc(-n2nc(C(=O)NN)c(C)c(C#N)c2=O)cc1Cl returned hiPSC survival -1, V-ATPase pHluor 0, Yeast superoxide 90 and Fh CTSL1 inh -2.
CCC(C)N1CCC2(CC1)N=c1c(c3c4c5c(C)c(O)c3c(O)c1=NC(=O)C(C)=CC=C[C@H](C)[C@H](O)[C@@H](C)[C@@H](O)[C@@H](C)[C@H](OC(C)=O)[C@H](C)[C@@H](OC)C=CO[C@@](C)(O5)C4=O)N2 (stereo not given in full) was read as hiPSC survival 1, V-ATPase pHluor 11, Yeast superoxide 72 and Fh CTSL1 inh 8.
Screening COC(=O)c1cccc(S(=O)(=O)N2CCCC2)c1 returned hiPSC survival 1, V-ATPase pHluor 3, Yeast superoxide 91, Fh CTSL1 inh 0, Superoxide pick 98 and DHE fluor count 87.
O=C(Nc1ccccc1)c1ccc(Nc2c([N+](=O)[O-])cc([N+](=O)[O-])c3ccccc23)cc1 was read as hiPSC survival 0, V-ATPase pHluor -3, Yeast superoxide 124 and Fh CTSL1 inh 2.
COc1ccc(NC(=O)N2CCc3ccccc3C2)cc1 was read as hiPSC survival -1, V-ATPase pHluor -1, Yeast superoxide 52*, Superoxide pick 101 and DHE fluor count 102.
CCOC(=O)CSc1nnc(-c2ccc(Cl)cc2Cl)o1 was read as hiPSC survival 4, V-ATPase pHluor 4, Yeast superoxide 129 and Fh CTSL1 inh -3.
Screening C=CCOn1c(=O)c(-c2cccs2)[n+]([O-])c2ccccc21 returned hiPSC survival -3, V-ATPase pHluor 3, Yeast superoxide 62*, Fh CTSL1 inh 2, Superoxide pick 92 and DHE fluor count 110.
`CCOc1ccc(NS(=O)(=O)c2ccc(N)cc2)cc1` gave hiPSC survival 2, V-ATPase pHluor -3, Yeast superoxide 101, Fh CTSL1 inh 2, Superoxide pick 98 and DHE fluor count 90.
